Experimental findings from PubChem BioAssay (EPA / NIEHS) are described below.

Read-out in assay [1]: TIMP metallopeptidase inhibitor 2 (TIMP2), TIMP2 (gene 7077)
Nature of the assay: BSK_KF3CT_TIMP2: BioMAP Diversity Plus: KF3CT Assay for TIMP metallopeptidase inhibitor 2 (TIMP2) Biomarker Activity (AID 2283071). As to conditions: primary human keratinocytes with fibroblasts; actives raise or lower the signal. The procedure, abridged:
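Human primary keratinocyte/foreskin fibroblast co-culture dosed with chemical and sampled at 24 h. TIMP-2 levels quantified by ELISA; bidirectional fitting against DMSO negative control as baseline.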

Read-out in assay [2]: C-C motif chemokine 2 (Homo sapiens) (UniProt P13500)
Kind of assay: BSK_KF3CT_MCP1: BioMAP Diversity Plus: KF3CT Assay for Monocyte Chemoattractant Protein 1 (MCP1/CCL2) Biomarker Activity (AID 2283073). As to conditions: primary human keratinocytes with fibroblasts; actives raise or lower the signal. The procedure, abridged: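 Keratinocytes and foreskin fibroblasts were co-cultured, dosed with chemical, and sampled 24 h later. MCP-1 was quantified by ELISA, and the endpoint was analyzed with bidirectional fitting using DMSO as negative control.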

Read-out in assay [3]: Matrix Metallopeptidase 9 (MMP9), MMP9 (gene 4318)
Kind of assay: BSK_KF3CT_MMP9: BioMAP Diversity Plus: KF3CT Assay for Matrix Metallopeptidase 9 (MMP9) Biomarker Activity (AID 2283074).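 For AC50: MMP9 protein level quantified by ELISA in the co-culture.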 The following applies: primary human keratinocytes with fibroblasts; actives raise or lower the signal. The procedure, abridged: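 Human keratinocyte/foreskin fibroblast co-culture; compound added; 24 h; MMP-9 by ELISA; bidirectional fit vs DMSO baseline.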

Read-out in assay [4]: urokinase plasminogen activator (uPA), PLAU (gene 5328)
Nature of the assay: BSK_KF3CT_uPA: BioMAP Diversity Plus: KF3CT Assay for urokinase plasminogen activator (uPA) Biomarker Activity (AID 2283075). As to conditions: primary human keratinocytes with fibroblasts; actives raise or lower the signal. In outline:
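ELISA readout of uPA, analyzed for signal gain or loss relative to DMSO, from a human primary keratinocyte–foreskin fibroblast co-culture measured 24 h after chemical treatment.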

Read-out in assay [5]: E-selectin (Homo sapiens) (UniProt P16581)
Nature of the assay: BSK_LPS_Eselectin: BioMAP Diversity Plus: LPS Assay for Eselectin Biomarker Activity (AID 2283077). As to conditions: primary human HUVEC with PBMC; actives raise or lower the signal. In outline:
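Signal of E-selectin, detected by ELISA, served as the endpoint; cells were umbilical vein endothelium with PBMC, read 24 h after treatment. DMSO defined baseline, and both increases and decreases were fitted.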

Read-out in assay [6]: Interleukin-8 (IL8), CXCL8 (gene 3576)
Kind of assay: BSK_LPS_IL8: BioMAP Diversity Plus: LPS Assay for Interleukin-8 (IL8) Biomarker Activity (AID 2283078). As to conditions: primary human HUVEC with PBMC; actives raise or lower the signal. The procedure, abridged:
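Endothelial cells and PBMC from human donors are co-cultured, treated with chemicals and LPS, then assayed for IL-8 by ELISA after 24 h. Parallel SRB staining (0.1% SRB after 10% TCA fixation, 560 nm) flags cytotoxicity.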

A short description of assay [7]: BSK_LPS_SRB: Viability Assessment in the BioMAP Diversity Plus: LPS Assay (AID 2283079).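 Note: total protein by sulforhodamine B absorbance as a cytotoxicity measure; measured one day after compound addition; fitted in both directions against DMSO so loss or gain of signal counts.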 The following applies: primary human HUVEC with PBMC. In outline: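 Overt cytotoxicity was gauged by sulforhodamine B total-protein staining in a primary human vascular endothelial and mononuclear cell co-culture 24 h post-dosing. Activity was fitted in both directions relative to DMSO.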

Read-out in assay [8]: Monocyte Chemoattractant Protein-1 (MCP1), CCL2 (gene 6347)
Nature of the assay: BSK_LPS_MCP1: BioMAP Diversity Plus: LPS Assay for Monocyte Chemoattractant Protein-1 (MCP1) Biomarker Activity (AID 2283081).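 For AC50: secreted MCP-1 protein quantified by ELISA in culture supernatant.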 As to conditions: primary human HUVEC with PBMC; actives raise or lower the signal. The procedure, abridged:
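LPS-stimulated HUVEC/PBMC co-culture; chemical, 24 h; MCP-1 by ELISA; bidirectional fit vs DMSO; cytotoxicity via SRB (0.1% stain, 10% TCA fix, 560 nm) in parallel wells.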

Assay [9] can be described thus: BSK_LPS_PGE2: BioMAP Diversity Plus: LPS Assay for Prostaglandin E2 (PGE2) Biomarker Activity (AID 2283082). As to conditions: primary human HUVEC with PBMC; actives raise or lower the signal. The procedure, abridged: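 HUVEC plus PBMC co-culture stimulated with LPS; secreted PGE2 quantified by ELISA 24 h after chemical dosing. Activity fitted bidirectionally against DMSO as negative control and baseline; parallel SRB total-protein staining served as cytotoxicity check.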

Read-out in assay [10]: Macrophage colony-stimulating factor (MCSF), CSF1 (gene 1435)
Nature of the assay: BSK_LPS_MCSF: BioMAP Diversity Plus: LPS Assay for Macrophage colony-stimulating factor (MCSF) Biomarker Activity (AID 2283083). As to conditions: primary human HUVEC with PBMC; actives raise or lower the signal. The procedure, abridged:
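Compound is added to a human vascular primary co-culture of umbilical vein endothelium and blood mononuclear cells. After 24 h, M-CSF is quantified by ELISA. Signal changes are fitted in both directions against DMSO.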

Read-out in assay [11]: Tissue Factor, F3 (gene 2152)
Nature of the assay: BSK_LPS_TissueFactor: BioMAP Diversity Plus: LPS Assay for Tissue Factor Biomarker Activity (AID 2283084). As to conditions: primary human HUVEC with PBMC; actives raise or lower the signal. The procedure, abridged: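 In this co-culture system of umbilical vein endothelium with PBMC, stimulated with LPS, cell-surface CD142 is detected by ELISA at 24 h. Endpoint values derive from bidirectional fitting, DMSO serving as baseline.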

Read-out in assay [12]: Tumor necrosis factor (Homo sapiens) (UniProt P01375)
Kind of assay: BSK_LPS_TNFa: BioMAP Diversity Plus: LPS Assay for Tumour Necrosis Factor alpha (TNFa) Biomarker Activity (AID 2283085). As to conditions: primary human HUVEC with PBMC; actives raise or lower the signal. The procedure, abridged: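 Human umbilical vein endothelial cells co-cultured with PBMC were exposed to test chemical and TNFa measured by ELISA 24 h after dosing. Bidirectional curve fitting was done relative to DMSO as negative control and baseline.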

Read-out in assay [13]: Vascular cell adhesion molecule 1 (VCAM1), VCAM1 (gene 7412)
Kind of assay: BSK_LPS_VCAM1: BioMAP Diversity Plus: LPS Assay for Vascular cell adhesion molecule 1 (VCAM1) Biomarker Activity (AID 2283086). The following applies: primary human HUVEC with PBMC; actives raise or lower the signal. In outline: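 Human umbilical vein endothelial cells co-cultured with peripheral blood mononuclear cells under LPS stimulation were exposed to test chemical for 24 h. VCAM-1 levels were then measured by ELISA, with bidirectional curve fitting relative to DMSO as negative control and baseline.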

Read-out in another assay: CD38, CD38 (gene 952)
Kind of assay: BSK_SAg_CD38: BioMAP Diversity Plus: SAg Assay for CD38 Biomarker Activity (AID 2283087). As to conditions: primary human HUVEC with PBMC; actives raise or lower the signal. The procedure, abridged: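 Fluorescence ELISA of cell-surface CD38 served as the read-out, with either increase or decrease fitted against DMSO controls. Cells were a human umbilical vein endothelium plus PBMC co-culture under SEB/TSST-1 stimulation, measured 24 h after dosing.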

Read-out in a further assay: CD40, CD40 (gene 958)
Kind of assay: BSK_SAg_CD40: BioMAP Diversity Plus: SAg Assay for CD40 Biomarker Activity (AID 2283088). As to conditions: primary human HUVEC with PBMC; actives raise or lower the signal. In outline:
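Fluorescence ELISA read-out of CD40 from umbilical vein endothelium plus peripheral blood mononuclear cells, sampled 24 h after dosing. Values come from bidirectional curve fitting with DMSO as baseline.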

Read-out in the next assay: CD69, CD69 (gene 969)
Kind of assay: BSK_SAg_CD69: BioMAP Diversity Plus: SAg Assay for CD69 Biomarker Activity (AID 2283089).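 For AC50: cell surface CD69 protein quantified by ELISA with fluorescence detection.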 The following applies: primary human HUVEC with PBMC; actives raise or lower the signal. The procedure, abridged:
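Endothelial/PBMC co-culture; chemical added; 24 h incubation; CD69 ELISA with fluorescence detection; bidirectional fit vs DMSO.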

Read-out in assay [14]: Monocyte Chemoattractant Protein-1 (MCP1), CCL2 (gene 6347)
Nature of the assay: BSK_SAg_MCP1: BioMAP Diversity Plus: SAg Assay for Monocyte Chemoattractant Protein-1 (MCP1) Biomarker Activity (AID 2283090). The following applies: primary human HUVEC with PBMC; actives raise or lower the signal. The procedure, abridged: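 MCP-1 levels in the endothelial–PBMC SAg co-culture were quantified by ELISA at 24 h post-dosing; both increases and decreases versus DMSO scored. Cytotoxicity monitored by SRB total protein in parallel cultures.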

Read-out in assay [15]: Transforming growth factor beta 1 (TGFb1), TGFB1 (gene 7040)
Kind of assay: BSK_KF3CT_TGFb1: BioMAP Diversity Plus: KF3CT Assay for Transforming growth factor beta 1 (TGFb1) Biomarker Activity (AID 2283072). As to conditions: primary human keratinocytes with fibroblasts; actives raise or lower the signal. In outline:
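Human keratinocyte plus foreskin fibroblast primary co-culture, dosed with chemical for 24 h. TGF-b1 quantified by ELISA. Activity fitted bidirectionally against DMSO negative control as baseline.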

A structure can be active in one record and inactive in another. Activity calls are given as the source filed them. Rule for the calls: active = hit-call score of the fitted dose curve at least 0.9, where 1 is the maximum; inactive = score below 0.9.

Chain of Tumor necrosis factor (Homo sapiens) (P01375 whole entry, looked up): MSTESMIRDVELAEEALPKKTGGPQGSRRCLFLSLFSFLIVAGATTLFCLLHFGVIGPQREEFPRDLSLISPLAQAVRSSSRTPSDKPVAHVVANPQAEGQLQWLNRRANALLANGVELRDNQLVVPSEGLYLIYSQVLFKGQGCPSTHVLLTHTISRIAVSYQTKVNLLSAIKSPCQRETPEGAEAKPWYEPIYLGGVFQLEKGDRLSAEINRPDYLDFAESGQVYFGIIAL
Chain of E-selectin (Homo sapiens) (P16581 whole entry, looked up): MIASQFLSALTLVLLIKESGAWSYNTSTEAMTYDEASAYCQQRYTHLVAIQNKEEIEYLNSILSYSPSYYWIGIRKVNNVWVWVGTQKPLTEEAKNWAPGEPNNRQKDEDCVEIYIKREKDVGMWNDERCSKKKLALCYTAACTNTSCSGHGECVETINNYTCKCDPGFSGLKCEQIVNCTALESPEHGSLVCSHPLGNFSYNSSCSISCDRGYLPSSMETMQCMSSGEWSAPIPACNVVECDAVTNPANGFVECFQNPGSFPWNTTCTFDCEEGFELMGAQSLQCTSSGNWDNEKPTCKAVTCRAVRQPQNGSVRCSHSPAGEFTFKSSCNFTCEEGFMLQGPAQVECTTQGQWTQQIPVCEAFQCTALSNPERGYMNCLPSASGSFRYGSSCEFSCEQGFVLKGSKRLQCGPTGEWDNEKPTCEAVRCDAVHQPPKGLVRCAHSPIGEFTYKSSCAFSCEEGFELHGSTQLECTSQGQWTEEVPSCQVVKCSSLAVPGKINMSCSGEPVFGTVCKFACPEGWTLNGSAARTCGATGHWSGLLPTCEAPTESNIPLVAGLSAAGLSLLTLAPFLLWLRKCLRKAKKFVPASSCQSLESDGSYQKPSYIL

As to `CCn1cc(C(=O)O)c(=O)c2ccc(C)nc21`, the outcome in assay [1], in assay [2], in assay [3], in assay [4], in assay [5] and in [6] was inactive. Further, the result in [7], in [8], in [9], in assay [10], in assay [11] and in assay [12] was inactive. Moreover, the outcome in assay [13] was “inactive”; with CD38, CD38 (gene 952) it was “inactive”; in the assay with CD40, CD40 (gene 958) it was “inactive”; in the assay with CD69, CD69 (gene 969) it was “inactive”; in assay [14], “inactive”.

`C=C(C)C(=O)OCCC(F)(F)C(F)(F)C(F)(F)C(F)(F)C(F)(F)C(F)(F)C(F)(F)C(F)(F)F`: the result in assay [1], in [2], in assay [3], in assay [4], in assay [5] and in assay [6] was inactive. Further, the result in [7], in assay [8], in assay [9], in assay [10], in [11] and in assay [12] was inactive. The outcome in [13] is “inactive”; with CD38, CD38 (gene 952), “inactive”; with CD40, CD40 (gene 958) it was “inactive”; in the assay with CD69, CD69 (gene 969), “inactive”; in assay [14] it was “inactive”. For the same molecule, the AC50 in assay [13] is 1.22 µM (active).

On to `c1ccc(Sc2ccccc2)cc1`, for which the AC50 was 27.8 µM (active) in assay [1]; 32 µM (active) in assay [15]; 32.8 µM (active) in assay [2]; 32.7 µM (active) in assay [3]; 33.1 µM (active) in assay [4]; 33.1 µM (active) in assay [5]. Also, the AC50 was 20 µM (active) in assay [6]; 32.2 µM (active) in assay [7]; 20 µM (active) in assay [8]; 35.6 µM (active) in assay [10]; 37 µM (active) in assay [11]; 31.6 µM (active) in assay [13]. For the same molecule, the AC50 in the assay with CD40, CD40 (gene 958) was 32.3 µM (active); with CD69, CD69 (gene 969) it was 29.7 µM (active); in assay [14] it was 8 µM (active). Further, the outcome in [9] was “inactive”; in [12], “inactive”; with CD38, CD38 (gene 952) it was “inactive”.

On to `CC(C)CCCC(C)(C)O`, for which the result in assay [1], in assay [2], in assay [3], in [4], in assay [5] and in assay [6] was inactive. Also, the result in [7], in [8], in assay [9], in assay [10], in assay [11] and in assay [12] was inactive. Moreover, the outcome in [13] was “inactive”; with CD38, CD38 (gene 952), “inactive”; with CD40, CD40 (gene 958) it was “inactive”; with CD69, CD69 (gene 969), “inactive”; in [14] it was “inactive”.

As for `CC1=CC(C)C(C=O)C(C)C1` (stereo unspecified) (tested in a mixture with another compound), the result in [1], in [15], in assay [2], in [3], in [4] and in [5] was inactive. Further, the result in assay [6], in assay [7], in [8], in [9], in [10] and in assay [11] was inactive. Besides, the outcome in [12] was “inactive”; in assay [13], “inactive”; in the assay with CD38, CD38 (gene 952) it was “inactive”; in the assay with CD40, CD40 (gene 958) it was “inactive”; with CD69, CD69 (gene 969) it was “inactive”; in assay [14], “inactive”.

In the case of `CC1(C)[C@H](C=C(Cl)Cl)[C@H]1C(=O)OCc1cccc(Oc2ccccc2)c1`, the outcome in [1], in [15], in [2], in assay [3], in [4] and in [5] was inactive. The outcome in [6], in assay [7], in assay [8], in assay [9], in assay [10] and in assay [11] was inactive. Further, the outcome is “inactive” in assay [12]; “inactive” in [13]; “inactive” with CD38, CD38 (gene 952); “inactive” with CD40, CD40 (gene 958); “inactive” in the assay with CD69, CD69 (gene 969); “inactive” in assay [14].
